Assay results as given in the supplement of paper PMC3545927.
The other results are listed elsewhere or left out. No count for the full screen is at hand.

B1: HC753 (peptide)
chain: CACTRGVAKAAGNASASA
B2: HC63 (peptide)
chain: CATTPCVGSWAGNASASA
B3: HC864 (peptide)
chain: CALVALGINAAGNASASA
B4: HC1068 (peptide)
chain: CAWVAAQLAAAGNASASA
B5: HC395 (peptide)
chain: CAWGPISYANAGNASASA
B6: FS-2460 (peptide)
chain: CARSRKRVSEAGNASASA
B7: FS-2461 (peptide)
chain: CARSRRGVSEAGNASASA
B8: FS-3172 (peptide)
chain: CARSRRDGRKAGNASASA
B9: FS-1999 (peptide)
chain: CARDGRDGRKAGNASASA
B10: FS-2186 (peptide)
chain: CARSRKAKEEAGNASASA
B11: FS-3236 (peptide)
chain: CARSRRDREEAGNASASA
B12: FS-2310 (peptide)
chain: CARSRRDFGLAGNASASA
B13: FS-3129 (peptide)
chain: CARWGRGFGLAGNASASA
B14: FS-2150 (peptide)
chain: CARIMRDSGLAGNASASA
B15: FS-2608 (peptide)
chain: CARSRRNDEEAGNASASA
B16: HC2306 (peptide)
chain: CAMVPCHRPSAGNASASA
B17: HC95 (peptide)
chain: CAVVCSSMSYAGNASASA
B18: HC1358 (peptide)
chain: CAPGDPDLSDAGNASASA
B19: FS-2291 (peptide)
chain: CARQKRQLWDAGNASASA
B20: FS-2756 (peptide)
chain: CARQKRQNKEAGNASASA
B21: FS-3202 (peptide)
chain: CARQKRAWITAGNASASA
B22: FS-2360 (peptide)
chain: CARQKRAVATAGNASASA
B23: HC459 (peptide)
chain: CACGSGPWITAGNASASA
B24: HC528 (peptide)
chain: CALWMMLLISAGNASASA
B25: HC1050 (peptide)
chain: CASTLPGNPAAGNASASA
B26: FS-2817 (peptide)
chain: CARSRRKLMVAGNASASA
B27: FS-2814 (peptide)
chain: CARSRRAQPPAGNASASA
B28: FS-2239 (peptide)
chain: CARSRRALPPAGNASASA
B29: FS-2382 (peptide)
chain: CARSRRNVVMAGNASASA
B30: FS-2607 (peptide)
chain: CARSRRCLRDAGNASASA
B31: FS-2187 (peptide)
chain: CARSRRCTCFAGNASASA
B32: FS-3211 (peptide)
chain: CARSRRWKVKAGNASASA
B33: HC2529 (peptide)
chain: CASTPCSYHLAGNASASA
B34: HC2207 (peptide)
chain: CAEVVTSFWVAGNASASA
B35: HC2484 (peptide)
chain: CASIPCSAHLAGNASASA
B36: HC101 (peptide)
chain: CAVVCCAMSYAGNASASA
B37: HC1295 (peptide)
chain: CASVPAEILRAGNASASA
B38: HC921 (peptide)
chain: CAYDAGCAWYAGNASASA
B39: HC543 (peptide)
chain: CALVSFLVFFAGNASASA
B40: FS-2815 (peptide)
chain: CARSRRAVSVAGNASASA
B41: FS-2238 (peptide)
chain: CARSRKAVDWAGNASASA
B42: FS-3234 (peptide)
chain: CARSFRSVTSAGNASASA
B43: FS-3239 (peptide)
chain: CARSRRTICVAGNASASA
B44: FS-2526 (peptide)
chain: CARSRKIAESAGNASASA
B45: HC218 (peptide)
chain: CARSRNLGKVAGNASASA
B46: FS-194 (peptide)
chain: CASQGRRRRPAGNASASA
B47: FS-3092 (peptide)
chain: CARSRRAATSAGNASASA
B48: FS-1975 (peptide)
chain: CARSNRDVFVAGNASASA
B49: FS-3265 (peptide)
chain: CARSRRTWELAGNASASA
B50: FS-1407 (peptide)
chain: CARSRRRRRPAGNASASA
B51: FS-1052 (peptide)
chain: CAPPSRRRRPAGNASASA

Molecular target: furin, P09958
Sequence (P09958 whole entry): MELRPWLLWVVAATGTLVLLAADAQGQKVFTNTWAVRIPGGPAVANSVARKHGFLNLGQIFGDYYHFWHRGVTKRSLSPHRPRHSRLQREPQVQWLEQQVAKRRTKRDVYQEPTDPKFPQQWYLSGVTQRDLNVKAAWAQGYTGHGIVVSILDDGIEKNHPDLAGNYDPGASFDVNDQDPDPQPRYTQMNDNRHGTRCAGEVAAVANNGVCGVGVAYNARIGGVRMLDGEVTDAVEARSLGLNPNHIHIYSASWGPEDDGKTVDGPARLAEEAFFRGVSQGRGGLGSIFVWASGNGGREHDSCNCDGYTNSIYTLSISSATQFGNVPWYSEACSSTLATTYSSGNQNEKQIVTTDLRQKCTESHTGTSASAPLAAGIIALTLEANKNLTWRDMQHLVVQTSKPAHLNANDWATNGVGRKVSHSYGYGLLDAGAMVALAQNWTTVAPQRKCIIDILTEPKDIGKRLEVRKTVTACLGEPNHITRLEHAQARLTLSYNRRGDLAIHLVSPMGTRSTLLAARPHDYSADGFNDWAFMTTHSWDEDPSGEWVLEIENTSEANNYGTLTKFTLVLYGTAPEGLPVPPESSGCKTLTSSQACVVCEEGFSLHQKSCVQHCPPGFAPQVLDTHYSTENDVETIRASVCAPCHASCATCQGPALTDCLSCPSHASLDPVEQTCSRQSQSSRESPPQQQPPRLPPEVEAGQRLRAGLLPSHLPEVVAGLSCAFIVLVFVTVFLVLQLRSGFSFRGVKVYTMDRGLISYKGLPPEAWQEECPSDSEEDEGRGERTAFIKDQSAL
Assay: furin cleavage Z-score vs untreated control; higher = more cleavage, active = 3.5 or more, inactive = 1 or less, 8 variable residues between constant flanks
Summary of the method: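 Abundance of DNA freed from bead-bound 8-mer peptide–cDNA fusions by purified furin was measured as sequencing read counts after PCR adapter tagging. Cutting ran 7.5, 15 or 30 min in 0.01 ml of 50 mM HEPES pH 7.5 with CaCl2 and NaCl at 1:10 enzyme:substrate. The cleavage Z-score expresses these log counts against furin-free reactions after lowess adjustment and median absolute deviation scaling.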

| Sequence | furin cleavage Z-score (7.5 min) | furin cleavage Z-score (15 min) | furin cleavage Z-score (30 min) |
| --- | --- | --- | --- |
| B1 | -1.87 (inactive) | -0.584 (inactive) | -0.853 (inactive) |
| B2 | 1.12 | 0.786 (inactive) | 1.12 |
| B3 | 1.29 | -0.504 (inactive) | -2.31 (inactive) |
| B4 | 0.334 (inactive) | 0.0281 (inactive) | 0.213 (inactive) |
| B5 | -0.888 (inactive) | 0.0541 (inactive) | -0.197 (inactive) |
| B6 | 0.0687 (inactive) | 0.727 (inactive) | 0.464 (inactive) |
| B7 | 8.54 (active) | 8.94 (active) | 5.25 (active) |
| B8 | 6.47 (active) | 7.48 (active) | 6.61 (active) |
| B9 | 1.36 | -0.614 (inactive) | -0.387 (inactive) |
| B10 | 0.169 (inactive) | -0.905 (inactive) | -0.373 (inactive) |
| B11 | 4.34 (active) | 4.09 (active) | 4.68 (active) |
| B12 | 2.52 | 5.69 (active) | 4.78 (active) |
| B13 | 1.38 | -3.28 (inactive) | 1.13 |
| B14 | -1.41 (inactive) | 0.545 (inactive) | 0.804 (inactive) |
| B15 | 0.562 (inactive) | 2.36 | 0.814 (inactive) |
| B16 | 1.55 | 0.971 (inactive) | 1.19 |
| B17 | -0.171 (inactive) | 0.902 (inactive) | 0.436 (inactive) |
| B18 | -0.316 (inactive) | -0.713 (inactive) | -1.52 (inactive) |
| B19 | 5.3 (active) | 8.17 (active) | 8.7 (active) |
| B20 | 1.89 | 0.961 (inactive) | 3.45 |
| B21 | 2.68 | 3.79 (active) | 6.77 (active) |
| B22 | 9.36 (active) | 11.9 (active) | 7.99 (active) |
| B23 | -1.7 (inactive) | -2.37 (inactive) | -1.44 (inactive) |
| B24 | -0.863 (inactive) | -0.739 (inactive) | -0.913 (inactive) |
| B25 | -1.13 (inactive) | 0.099 (inactive) | -1.54 (inactive) |
| B26 | -1.98 (inactive) | -0.17 (inactive) | -0.107 (inactive) |

| Sequence | furin cleavage Z-score (7.5 min) | furin cleavage Z-score (15 min) | furin cleavage Z-score (30 min) |
| --- | --- | --- | --- |
| B27 | 3.03 | 4.42 (active) | 4.27 (active) |
| B28 | 7.76 (active) | 7.46 (active) | 7.12 (active) |
| B29 | 5.51 (active) | 8.6 (active) | 7.9 (active) |
| B30 | 4.81 (active) | 5.74 (active) | 5.33 (active) |
| B31 | -0.747 (inactive) | -0.988 (inactive) | -0.963 (inactive) |
| B32 | 1.85 | -0.535 (inactive) | 0.212 (inactive) |
| B33 | 0.0863 (inactive) | 1 | 1.34 |
| B34 | -0.594 (inactive) | 1.74 | -0.243 (inactive) |
| B35 | 0.328 (inactive) | 0.418 (inactive) | 0.274 (inactive) |
| B36 | 1.72 | 0.536 (inactive) | 0.579 (inactive) |
| B37 | 0.956 (inactive) | 1.63 | 1.9 |
| B38 | 1.18 | 0.654 (inactive) | 0.883 (inactive) |
| B39 | -1.85 (inactive) | -1.89 (inactive) | -0.773 (inactive) |
| B40 | 4.34 (active) | 4.32 (active) | 4.26 (active) |
| B41 | -0.617 (inactive) | 2.48 | 2.21 |
| B42 | -0.371 (inactive) | 0.166 (inactive) | 0.853 (inactive) |
| B43 | 3.04 | 0.821 (inactive) | 3.9 (active) |
| B44 | -1.24 (inactive) | -0.08 (inactive) | -0.238 (inactive) |
| B45 | 1.83 | 3.1 | 0.167 (inactive) |
| B46 | -0.188 (inactive) | 0.828 (inactive) | 0.793 (inactive) |
| B47 | 10.1 (active) | 11.9 (active) | 9.59 (active) |
| B48 | 1.39 | 1.28 | 0.58 (inactive) |
| B49 | -1.05 (inactive) | 3.1 | 1.34 |
| B50 | 4.05 (active) | 4.27 (active) | 4.75 (active) |
| B51 | 0.863 (inactive) | 0.662 (inactive) | 0.635 (inactive) |
